Hits are enriched below; roughly 4.2% of the tested compounds scored in any of these assays.
BJeLR viability = MLPCN primary cell-based screen for lethality selective to Ras in HRASV12 cells. inhibition, % (concentration not given with the values). BJeLR (HRASV12) viability, CellTiter-Glo ATP luminescence, 48 h. hit rate 0.17% among 300,000; in the data active = inhibition above about 50%
FBA Mtb inh = Mtb FBA enzyme inhibitors, primary screen, biochemical, fluorescence, strain H37Rv; Fructose-bisphosphate aldolase (Mycobacterium tuberculosis (strain ATCC 25618 / H37Rv)), …; purified M. tuberculosis FBA, fluorescence read-out; inhibition, % at 1 µM; hit rate 2.3% among 360,000; in the data active = inhibition above about 27%;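 also: 0% = vehicle and 100% = reference inhibitor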
RecA splice inh = Mtb RecA intein splicing inhibitors, primary screen, biochemical, fluorescence, HTS; AID 2221, 2009; inhibition, % (concentration not given with the values); hit rate 0.75% among 290,000; cell-free RecA intein splicing; in the data active = inhibition above about 30%;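 also: 0% = vehicle wells and 100% = reference inhibitor control wells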
Target sequence (P9WHJ3 whole entry, looked up, canonical isoform): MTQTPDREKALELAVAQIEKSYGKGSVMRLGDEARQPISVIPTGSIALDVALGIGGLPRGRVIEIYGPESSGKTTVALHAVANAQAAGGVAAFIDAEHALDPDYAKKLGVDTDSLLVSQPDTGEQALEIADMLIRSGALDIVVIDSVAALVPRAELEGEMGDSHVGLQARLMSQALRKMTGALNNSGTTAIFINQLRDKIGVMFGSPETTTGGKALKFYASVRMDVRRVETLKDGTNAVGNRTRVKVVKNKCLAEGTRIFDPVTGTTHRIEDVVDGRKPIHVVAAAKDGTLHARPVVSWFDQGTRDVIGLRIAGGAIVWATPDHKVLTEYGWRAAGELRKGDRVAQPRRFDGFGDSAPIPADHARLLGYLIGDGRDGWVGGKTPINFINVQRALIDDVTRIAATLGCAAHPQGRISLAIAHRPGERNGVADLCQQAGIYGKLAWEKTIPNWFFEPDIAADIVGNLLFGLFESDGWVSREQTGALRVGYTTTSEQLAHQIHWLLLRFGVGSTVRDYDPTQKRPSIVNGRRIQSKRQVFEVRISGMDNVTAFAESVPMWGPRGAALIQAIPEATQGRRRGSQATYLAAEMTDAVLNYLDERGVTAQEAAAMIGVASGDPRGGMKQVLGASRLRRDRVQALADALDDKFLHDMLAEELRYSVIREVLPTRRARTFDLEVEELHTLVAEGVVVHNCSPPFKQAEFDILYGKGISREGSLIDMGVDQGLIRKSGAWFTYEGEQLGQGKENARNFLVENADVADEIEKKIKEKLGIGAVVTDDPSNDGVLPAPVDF
GDH-TPI counter = GDH-TPI coupling enzyme inhibitors, primary screen, artefact control for M. tuberculosis FBA inhibitor project, biochemical, absorbance, full deck; GDH-TPI coupled enzyme counterscreen, NADH absorbance; inhibition, % at 4.8 µM; hit rate 1.2% among 360,000; AID 588335, 2011; in the data active = inhibition above about 30%;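 also: 0% = DMSO wells and 100% = wells lacking the enzyme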
PrPC surface inh = inhibitors of human cell surface prion protein PrPC, primary screen, cell-based, TR-FRET | Major prion protein (Homo sapiens), P04156 | TR-FRET read-out | inhibition, % at 13.8 µM | hit rate 0.43% among 370,000; in the data active = inhibition above about 24%; also: 0% = median of the test wells and 100% = reference compound wells
The depositor's hits bear a star.

`COc1ccccc1C(=O)N/N=C(\C)CC(=O)Nc1ccccc1NC(C)=O` gave BJeLR viability -6, FBA Mtb inh -1, RecA splice inh 1, GDH-TPI counter 3 and PrPC surface inh -7.
`CCN(CC)c1ccc(/C=N/NC(=O)c2cccc(S(=O)(=O)Nc3ccccc3OC)c2)cc1` gave BJeLR viability -3, FBA Mtb inh -1, RecA splice inh -12, GDH-TPI counter 18 and PrPC surface inh 12.
CCN(CC)S(=O)(=O)c1ccc(C(=O)Nc2nnc(NC(=S)Nc3ccccc3)s2)cc1 was read as BJeLR viability -11, FBA Mtb inh 0, RecA splice inh 2, GDH-TPI counter 41* and PrPC surface inh 0.
Screening Cc1cccn2c(=O)c3cc(C(=O)NC4CCCC4)c(=N)n(CCCN4CCOCC4)c3nc12 returned BJeLR viability 7, FBA Mtb inh 141*, RecA splice inh inactive, GDH-TPI counter -1 and PrPC surface inh -17.
COc1ccc(-c2nc(CCl)cs2)cc1 was read as BJeLR viability 5, FBA Mtb inh 3, RecA splice inh 3, GDH-TPI counter -12 and PrPC surface inh -5.
For CCn1c(Cc2cccs2)nnc1SCC(=O)Nc1ccc(Cl)cc1C the results were PrPC surface inh 5.
For O=C(N[C@H](Cc1ccccc1)C(=O)NCC1CCCO1)[C@H]1O[C@@H](n2ccc(=O)[nH]c2=O)[C@H](O)[C@@H]1O (some centres undefined) the results were PrPC surface inh 5.
`CCOC1=C/C(=C/c2c(N)n3nc(CC(=O)N4CCCCC4)sc3nc2=O)C=CC1=O` gave BJeLR viability -4, FBA Mtb inh -2, RecA splice inh 1, GDH-TPI counter 19 and PrPC surface inh -1.
Cc1nc(-c2cnn(-c3ccccc3)c2)c2cc(C)oc2n1 was read as BJeLR viability -10, FBA Mtb inh 119*, RecA splice inh 4, GDH-TPI counter 9 and PrPC surface inh -3.
Screening Cc1c(OC(C)C(=O)NCCCN2CCCC2=O)ccc2c3c(c(=O)oc12)CCCC3 (centres undefined) returned BJeLR viability 3, FBA Mtb inh 43*, RecA splice inh -2, GDH-TPI counter 3 and PrPC surface inh -2.
`CCCCCn1c(-c2ccco2)nc2nc3ccccc3nc21` gave BJeLR viability -1, FBA Mtb inh active, RecA splice inh -47, GDH-TPI counter 6 and PrPC surface inh -5.
Screening COc1nc(NCCO)nc(Nc2ccc([N+](=O)[O-])cc2)n1 returned BJeLR viability -3, FBA Mtb inh 2, RecA splice inh 4, GDH-TPI counter 31* and PrPC surface inh -33.
`COC(=O)c1sc(Nc2ccccc2)nc1C` gave BJeLR viability -2, FBA Mtb inh 5, RecA splice inh 2, GDH-TPI counter 32* and PrPC surface inh -2.
`COc1ccc(C2CC(c3ccco3)n3ncnc3N2)cc1` (centres undefined) gave BJeLR viability 3, FBA Mtb inh 11, RecA splice inh -2, GDH-TPI counter 4 and PrPC surface inh 1.
`CC(=Cc1cccs1)C(=O)c1ccccc1` gave FBA Mtb inh -1, GDH-TPI counter 32* and PrPC surface inh 7.
For CCOC(=O)C1CCN(C(=O)c2cccc(C(=O)N3CCC(C(=O)OCC)CC3)c2)CC1 the results were BJeLR viability -2, FBA Mtb inh -4, RecA splice inh 5, GDH-TPI counter -11 and PrPC surface inh -2.
Screening COC(=O)C1CN(Cc2ccc(OC)cc2)CCS(=O)(=O)N1Cc1cn(Cc2ccccc2)nn1 (centres undefined) returned PrPC surface inh -3.
`CC(C)C(=O)OCCCN1CCC2(CCC(c3ccccc3)CC2)C1=O` (centres undefined) gave PrPC surface inh 0.
Screening CCc1ccc(NC(=O)C2CCN(S(=O)(=O)c3c(C)noc3/C=C/N(C)C)CC2)cc1 returned BJeLR viability 6, FBA Mtb inh -4, RecA splice inh -7, GDH-TPI counter 24 and PrPC surface inh 1.
`COCCCn1c(N)c(C(=O)OC(C)COC)c2nc3ccccc3nc21` (centres undefined) gave BJeLR viability -1, FBA Mtb inh active, RecA splice inh -234, GDH-TPI counter 16 and PrPC surface inh -10.
Screening COc1ccc(-c2c(Cc3ccccc3)nc(NC(=O)c3ccccc3F)n2C)cc1 returned PrPC surface inh 1.
For COc1ccc(N2CCN(CCCNC(=O)Cn3c(=O)c4cccn4c4c(C)ccnc43)CC2)cc1 the results were PrPC surface inh 1.
Screening COc1cccc(NC(=O)C(=O)c2cn(CC(=O)N3CCCC3)c3ccccc23)c1 returned BJeLR viability 18, FBA Mtb inh -1, RecA splice inh 3, GDH-TPI counter 31* and PrPC surface inh -6.
COc1ccc(-c2oc3ccc(-c4cc(OC)c(OC)c(OC)c4)cc3c2C(=O)c2ccc(OC)nc2)cc1 was read as BJeLR viability -7, FBA Mtb inh 0, RecA splice inh 2, GDH-TPI counter 14 and PrPC surface inh 1.
For CC(=C/c1ccccc1)/C=C1/SC(N2CCOCC2)=NC1=O the results were BJeLR viability -3, FBA Mtb inh 0, RecA splice inh 2, GDH-TPI counter 32* and PrPC surface inh -18.
For O=C(/C=C/c1ccccc1Cl)c1ccc(O)cc1 the results were BJeLR viability 8, FBA Mtb inh -3, RecA splice inh 4, GDH-TPI counter 35* and PrPC surface inh -1.
COc1ccc(NC2CCCN(Cc3cccc4cnccc34)C2)cc1OC (centres undefined) was read as BJeLR viability -5, FBA Mtb inh 118*, RecA splice inh 4, GDH-TPI counter 20 and PrPC surface inh -3.
COc1cc2c(cc1OC)C(C)=NCC2 was read as BJeLR viability -2, FBA Mtb inh active, RecA splice inh -1, GDH-TPI counter 0 and PrPC surface inh -7.
CCOC(=O)C(C)N1N=C(/C=C/c2ccc(C)cc2)CCC1=O (centres undefined) was read as BJeLR viability 4, FBA Mtb inh -4, RecA splice inh 7, GDH-TPI counter 39* and PrPC surface inh -4.
Screening O=S(=O)(CC1NCc2ccccc21)NC1CCCC1 (centres undefined) returned PrPC surface inh -9.
Screening CC1CN(C(=O)c2cc3c(=O)n4ccccc4nc3n2C)CC(C)O1 (centres undefined) returned BJeLR viability 5, FBA Mtb inh active, RecA splice inh -235, GDH-TPI counter 26 and PrPC surface inh -8.
`CCN1/C(=C/c2ccc3cc(C)ccc3[n+]2CC)Sc2ccc3sccc3c21` gave BJeLR viability 92*, FBA Mtb inh -4 and GDH-TPI counter 5.
For O=C(Cn1cc(C(=O)c2ccco2)c2ccccc21)Nc1ccccc1 the results were BJeLR viability 0, FBA Mtb inh -3, RecA splice inh -1, GDH-TPI counter 34* and PrPC surface inh 10.
`O=C(NCCc1ccccc1)c1cc2sccc2n1Cc1ccccc1` gave BJeLR viability 4, FBA Mtb inh 156*, RecA splice inh 1, GDH-TPI counter 4 and PrPC surface inh 10.
CCOC(=O)N1CCN(C(=O)C[C@H]2C[C@@]3(C(=O)OC)C(=C[C@H](C(C)C)O[C@@H]3C3CC3)N(CCc3ccc(OC)c(OC)c3)C2=O)CC1 was read as PrPC surface inh -6.
